Screening results as filed in PubChem.
Compounds with a hit are over-represented: about 3.8% of the library has one in this group of screens.
PAFAH1B2 inh: PAFAH1B2 enzyme inhibitors, primary screen, biochemical, fluorescence polarization, human. Platelet-activating factor acetylhydrolase IB subunit alpha2 (Homo sapiens), P68402. recombinant PAFAH1B2, FP-rhodamine activity probe. inhibition, % at 3.39 µM. 340,000 tested, 1.2% active;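 active = inhibition above the mean of all tested compounds plus 3 SD, cut at about 24% in these data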;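 note: 0% = enzyme with DMSO and 100% = wells lacking PAFAH1B2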
PAFAH1B3 FP inh: PAFAH1B3 enzyme inhibitors, primary screen, biochemical, fluorescence polarization, human; recombinant PAFAH1B3, FP-rhodamine probe; 340,000 tested, 0.28% active; AID 492972, 2010; Platelet-activating factor acetylhydrolase IB subunit alpha1 (Homo sapiens), Q15102; inhibition, % at 3.39 µM;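 active = inhibition above the screen-wide average of all tested compounds plus 3 SD, cut at about 25% in these data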;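 note: 0% = enzyme with DMSO only and 100% = wells lacking PAFAH1B3 protein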
Target sequence (Q15102 whole entry, looked up): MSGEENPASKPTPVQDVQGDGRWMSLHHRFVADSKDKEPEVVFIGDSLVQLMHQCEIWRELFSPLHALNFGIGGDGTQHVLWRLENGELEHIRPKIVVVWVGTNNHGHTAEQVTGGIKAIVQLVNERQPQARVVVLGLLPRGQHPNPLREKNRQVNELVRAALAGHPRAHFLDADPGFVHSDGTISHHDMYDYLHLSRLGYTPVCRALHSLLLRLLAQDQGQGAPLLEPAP
pPAFAH inh: pPAFAH enzyme inhibitors, primary screen, biochemical, fluorescence polarization, human; Platelet-activating factor acetylhydrolase (Homo sapiens), Q13093; inhibition, % at 3.39 µM; AID 463082, 2010; 330,000 tested, 1.5% active; recombinant pPAFAH, FP-rhodamine probe fluorescence polarization;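 active = inhibition above the mean inhibition across the screen plus 3 SD, cut at about 25% in these data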;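 note: inhibitors block binding of the rhodamine activity-based probe so polarization drops; 0% = enzyme with DMSO and 100% = wells lacking pPAFAH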
Target sequence (Q13093 whole entry, looked up): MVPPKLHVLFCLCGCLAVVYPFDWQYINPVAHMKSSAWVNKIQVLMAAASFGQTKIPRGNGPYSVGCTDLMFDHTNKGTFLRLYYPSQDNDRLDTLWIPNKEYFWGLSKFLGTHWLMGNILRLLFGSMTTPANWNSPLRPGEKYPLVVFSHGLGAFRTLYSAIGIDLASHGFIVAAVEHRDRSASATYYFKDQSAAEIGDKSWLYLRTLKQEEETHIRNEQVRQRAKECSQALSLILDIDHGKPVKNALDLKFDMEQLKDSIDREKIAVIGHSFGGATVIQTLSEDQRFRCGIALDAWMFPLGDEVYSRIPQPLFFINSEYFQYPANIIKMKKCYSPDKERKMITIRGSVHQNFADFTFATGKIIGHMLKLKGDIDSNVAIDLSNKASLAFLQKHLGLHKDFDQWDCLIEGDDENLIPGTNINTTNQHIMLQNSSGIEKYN
PAFAH2 FP inh: PAFAH2 enzyme inhibitors, primary screen, biochemical, fluorescence polarization, human; recombinant PAFAH2, FP-rhodamine activity probe; inhibition, % at 3.39 µM; 340,000 tested, 0.99% active; AID 492956, 2010;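 active = inhibition above the mean over all tested compounds plus 3 SD, cut at about 30% in these data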;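 note: inhibitors block probe labeling of enzyme so polarization drops; 0% = enzyme with DMSO and 100% = wells lacking PAFAH2 protein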
Pemphigus Ab inh: inhibitors of pemphigus antibody binding to DSG3, primary screen, biochemical, bead-based, flow cytometry, scFv-GFP; 310,000 tested, 0.48% active; binding (percent of control), % at 10 µM; DSG3-coupled beads, scFv-anti-DSG3-GFP binding; active compounds read low; AID 588358, 2011;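 active = binding more than 3 SD below its plate's average and above zero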;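 note: hits lower antibody fragment binding to DSG3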
M18AAP inhibitor: PfM18AAP inhibitors, malaria aminopeptidase, primary screen, biochemical, QFRET, recombinant enzyme; M18 aspartyl aminopeptidase (Plasmodium falciparum 3D7); H-Glu-NHMec fluorogenic cleavage; inhibition, % at 7.35 µM; 290,000 tested, 1.2% active; AID 1822, 2009;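 active = inhibition above the campaign mean inhibition over all tested compounds plus 3 SD, cut at about 28% in these data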;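 note: 0% = plate median of test compound wells and 100% = 2 mM ZnCl2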
* hit, by the source's call; x = no result shown.

SMILES	PAFAH1B2 inh	PAFAH1B3 FP inh	pPAFAH inh	PAFAH2 FP inh	Pemphigus Ab inh	M18AAP inhibitor
COc1ccc(S(=O)(=O)Nc2ccc3c(c2)C(=O)N([C@H](C)CO)C[C@@H](C)[C@@H](CN(C)S(=O)(=O)c2ccc(Cl)cc2)O3)cc1	17.4	2.3	7.3	3.7	103.0	x
COCCCNC(=O)CN(c1cc(Cl)ccc1OC)S(C)(=O)=O	8.0	11.1	1.4	4.9	78.5	1.1
Cc1ccc(SCCNC(=O)c2ccc(C)c(S(=O)(=O)Nc3cccc(C)c3)c2)cc1	20.6	-5.8	29.7*	-18.2	108.8	4.9
CC(C)c1nc2sc3c(SCCN(C)C)ncnc3c2c2c1CCC2	10.7	-2.5	x	-2.1	108.5	x
O=C(O)C1Sc2[nH]c(=O)sc2C2c3cc(Cl)ccc3OC(=O)C12 (stereo unspecified)	6.1	9.2	-3.7	6.7	105.0	5.4
O=C(NN1C(=O)/C(=C/c2ccc(O)c(O)c2)SC1=S)c1ccccc1	-22.7	-38.9	-6.2	-47.8	97.7	65.2*
O=C(CSc1ccc(Cl)cc1)N/N=C/c1ccc([N+](=O)[O-])o1	29.1*	5.7	14.4	2.9	96.8	6.1
CCOc1ccccc1NC(=O)COC(=O)c1ccccc1SCC(=O)N1CCCC1	0.1	2.8	4.5	6.6	103.2	x
O=S(=O)(NCc1cn2ccccc2n1)c1cccs1	-0.9	7.6	1.1	4.9	89.0	0.2
C[C@@H]1CN([C@@H](C)CO)C(=O)CCCn2nncc2CO[C@@H]1CN(C)C(=O)Nc1cccc(Oc2ccccn2)c1	x	x	x	x	104.6	x
COC1=C(Br)C(=O)c2ncccc2C1=O	17.0	57.5*	x	48.1*	x	x
CC1(O)C(=O)C=C2C=C(c3ccc(C#N)cc3)OC=C2C1=O (stereo unspecified)	x	x	56.5*	x	x	x
Cc1cccc(N=Nc2ccc(O)c3ncccc23)c1	10.7	8.1	50.9*	10.8	78.8	-2.2
CCOc1cc(/C=C2\SC(=O)N(CC(=O)Nc3ccccc3F)C2=O)cc([N+](=O)[O-])c1O	8.4	14.5	32.1*	34.1*	89.5	4.8
CCOc1cc(NC(=S)Nc2ccc(Cl)cc2)c(OCC)cc1NC(C)=O	1.8	7.9	10.3	-1.5	96.8	31.0*
COc1ccc(S(=O)(=O)N2CCN(C(=O)C3CC(=O)N(c4ccccc4F)C3)CC2)cc1OC (stereo unspecified)	-0.9	0.9	x	5.9	x	x
O=c1[nH]cc(S(=O)(=O)N2CCN(c3ccc(F)cc3)CC2)c(=O)[nH]1	x	x	x	x	104.8	x
Cc1ccc(NCC(=O)N=Nc2c(O)[nH]c3ccc([N+](=O)[O-])cc23)cc1	x	x	25.4*	x	x	8.3
CC(=O)Nc1ccccc1-c1nc2ccccc2nc1OCC(=O)c1ccc(Cl)cc1	6.5	2.5	-5.2	-2.0	97.3	1.9
CCCCn1c(N)c(N(CCOC)C(=O)c2ccco2)c(=O)[nH]c1=O	1.9	2.8	-5.2	1.4	93.8	x
COc1cc(C2C(C#N)=C(N)Oc3n[nH]c(-c4cccs4)c32)cc(OC)c1O (stereo unspecified)	4.2	5.9	5.7	7.2	x	28.3*
O=C(COC(=O)CC1CC2CCC1C2)Nc1ccccc1Cl (stereo unspecified)	0.0	5.5	28.4*	44.6*	104.7	x
CNS(=O)(=O)c1cccc(C(=O)OCC(=O)NCc2ccccc2)c1	-2.4	11.2	-0.4	18.1	102.4	-4.2
Cc1cccc(C(=O)OCC(=O)NN2C(=O)NC3(CCCCC3)C2=O)c1	0.1	2.2	24.0	29.3	96.2	x
CC1OC(Oc2c(-c3cc(O)c(O)c(O)c3)oc3cc(O)cc(O)c3c2=O)C(O)C(O)C1O (stereo unspecified)	3.2	23.3	x	-38.9	91.2	44.9*
SMILES	PAFAH1B2 inh	PAFAH1B3 FP inh	pPAFAH inh	PAFAH2 FP inh	Pemphigus Ab inh	M18AAP inhibitor
CCC(C)NS(=O)(=O)c1ccc(NC(=O)CCC2CCCCC2)cc1 (stereo unspecified)	-4.0	4.4	10.5	6.3	94.8	0.0
S=C(NCCc1ccccc1)N/N=C/c1cccc(Cl)c1Cl	-22.9	-33.9	-7.8	-24.6	107.4	-1.6
Cc1nn(C)cc1C(C(=O)NC1CCCCC1)N(Cc1ccc(F)cc1)C(=O)c1cnccn1 (stereo unspecified)	x	x	4.8	x	53.7*	3.0
CCOC(=O)c1nn(-c2ccccc2)c(=O)c2c(NC(C)=O)scc12	7.2	5.4	2.9	0.9	61.9*	-12.4
O=C(/C=C/c1ccccc1)CC(O)(c1ccccc1)C(F)(F)F (stereo unspecified)	54.8*	-1.6	2.0	9.3	103.0	10.4
O=C(O)c1ccc(S(=O)(=O)c2ccc(Sc3ccc(C(=O)O)c(C(=O)O)c3)cc2)cc1	12.4	6.6	-2.7	5.7	98.9	0.0
O=c1c2ccccc2sn1-c1ccc(S(=O)(=O)N2CCCCC2)cc1	8.0	7.6	10.2	4.3	88.8	12.4
Nc1c(S(=O)(=O)c2ccccc2)cnc2c(-c3ccc(F)cc3)cnn12	2.6	-3.4	5.8	2.4	-18.2*	1.3
Cc1ccc(SCC(=O)OCC(=O)N(CC(C)C)C2CCS(=O)(=O)C2)cc1C (stereo unspecified)	12.9	4.0	0.2	-0.9	75.5	x
COc1ccc(CN(C)C(=O)CCC(=O)N2CCN(S(=O)(=O)c3ccc(Cl)cc3)CC2)c(OC)c1	26.6*	-0.5	x	-2.4	104.1	x
CC(NC(N)=O)C12CC3CC(CC(C3)C1)C2 (stereo unspecified)	25.8*	5.1	3.1	4.2	x	-5.5
CN1CCN(CCCNC(=O)Nc2ccc([N+](=O)[O-])cc2)CC1	1.2	3.8	2.7	-5.2	103.7	4.5
N/C(CCS(=O)(=O)c1ccc(Cl)cc1)=N\OC(=O)c1ccc(Cl)cc1	1.2	-0.8	6.2	22.4	x	0.4
N#Cc1cccnc1N1CCN(C(=O)c2cccc3c2C(=O)c2ccc(-c4ccc(F)cc4OCc4ccccc4)cc2S3(=O)=O)CC1	8.7	4.3	23.9	-3.8	89.0	x
C=C(C)C(=O)Nc1cccc(C2=NOC3(C2)C[C@@H](C(N)=O)N(C(=O)/C(C)=C/C)C3)c1 (stereo partly specified)	6.3	2.6	-5.2	-3.0	89.1*	x
CCCc1c(C(=O)N/N=C(\C)c2ccccn2)nnn1-c1nonc1N	x	x	x	x	98.7	x
CC(C)N(C(=O)CSc1nc2ccccc2n1Cc1ccccc1)C(C)C	1.4	-0.3	4.4	-8.7	83.1	1.0
O=C(Nc1ccc(Cc2ccncc2)cc1)c1cccc([N+](=O)[O-])c1	0.2	-7.2	4.4	9.7	89.9	-6.1
N#Cc1ccsc1NC(=O)CSc1nnnn1-c1ccc(O)cc1	1.4	2.7	25.8*	0.7	95.0	4.3
O=C(O)c1ccc(N=Nc2c(O)[nH]c3cc(Cl)ccc23)cc1	9.7	13.3	4.9	5.0	96.2	3.0
Cc1ccc(/C=C2/Sc3ccc(C(=O)NCc4ccccn4)cc3NC2=O)cc1	0.1	-0.6	1.6	7.7	76.9	0.1
